# Among all 5,500 compounds or so, about 2,000 (36%) were called active. Inconclusive results (about 18%) are left out. The list shows a part of the results. Unmarked numbers belong to inactive results. Rule as the data show it: active = normalized growth mostly below about 0.91 (no sharp cut-off); inconclusive = no clear call, values can overlap the other calls; inactive = mostly above about 0.92.
# Assay: chemical genetic growth profiling, strain panel (AID 1159580);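 also: tested at 20 µM; growth read once vehicle control cultures reached saturation at 30 °C; 1 = growth at the plate median or of vehicle wells; lower values mean less growth of the strain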
# Settings: growth OD
# [1] = S. cerevisiae deletion strains, locus YDL101C, strain DUN1, hits give low values
# [2] = S. cerevisiae deletion strains, locus YHR030C, strain SLT2, hits give low values
compound,measurement,setting,value
CC12NC(=O)NC1(C)NC(=O)N2 (configuration not stated),normalized growth,"S. cerevisiae deletion strains, locus YAL013W, strain DEP1, hits give low values",1.04
same,normalized growth,"S. cerevisiae deletion strains, locus YBR229C, strain ROT2, hits give low values",1.01
same,normalized growth,"S. cerevisiae deletion strains, locus YCL061C, strain MRC1, hits give low values",1
same,normalized growth,[1],1.01
same,normalized growth,"S. cerevisiae deletion strains, locus YDL134C, strain PPH21, hits give low values",1.02
same,normalized growth,"S. cerevisiae deletion strains, locus YDR150W, strain NUM1, hits give low values",0.997
same,normalized growth,"S. cerevisiae deletion strains, locus YEL061C, strain CIN8, hits give low values",1.03
same,normalized growth,"S. cerevisiae deletion strains, locus YGR078C, strain PAC10, hits give low values",1.02
same,normalized growth,"S. cerevisiae deletion strains, locus YGR229C, strain SMI1, hits give low values",1.01
same,normalized growth,[2],1.07
same,normalized growth,"S. cerevisiae deletion strains, locus YHR087W, strain rtc3, hits give low values",1.01
same,normalized growth,"S. cerevisiae deletion strains, locus YJR043C, strain POL32, hits give low values",1.01
same,normalized growth,"S. cerevisiae deletion strains, locus YJR075W, strain HOC1, hits give low values",1.02
same,normalized growth,"S. cerevisiae deletion strains, locus YKL190W, strain CNB1, hits give low values",1.03
same,normalized growth,"S. cerevisiae deletion strains, locus YLR039C, strain RIC1, hits give low values",1.06
same,normalized growth,"S. cerevisiae deletion strains, locus YLR058C, strain SHM2 (second series), hits give low values",1.02
same,normalized growth,"S. cerevisiae deletion strains, locus YLR085C, strain ARP6, hits give low values",1.05
same,normalized growth,"S. cerevisiae deletion strains, locus YLR262C, strain YPT6, hits give low values",1.04
same,normalized growth,"S. cerevisiae deletion strains, locus YML094W, strain GIM5, hits give low values",1.04
same,normalized growth,"S. cerevisiae deletion strains, locus YMR219W, strain ESC1, hits give low values",1.01
same,normalized growth,"S. cerevisiae deletion strains, locus YMR263W, strain SAP30, hits give low values",1.01
same,normalized growth,"S. cerevisiae deletion strains, locus YMR307W, strain GAS1, hits give low values",1.11
same,normalized growth,"S. cerevisiae deletion strains, locus YNL153C, strain GIM3, hits give low values",1
same,normalized growth,"S. cerevisiae deletion strains, locus YNL298W, strain CLA4 (second series), hits give low values",1.05
same,normalized growth,"S. cerevisiae deletion strains, locus YNL322C, strain KRE1, hits give low values",1.01
same,normalized growth,"S. cerevisiae deletion strains, locus YNR030W, strain Alg12, hits give low values",1.02
same,normalized growth,"S. cerevisiae deletion strains, locus YOL006C, strain TOP1, hits give low values",1.09
same,normalized growth,"S. cerevisiae deletion strains, locus YPL055C, strain LGE1, hits give low values",1.04
same,normalized growth,"S. cerevisiae deletion strains, locus YPL241C, strain CIN2, hits give low values",1.05
same,normalized growth,"S. cerevisiae deletion strains, locus YPR135W, strain CTF4, hits give low values",1.02
same,normalized growth,"S. cerevisiae strains, strain wild type, hits give low values",1.01
ClC1=C(C=Nc2ccc(Cl)cc2)CSc2ccc(Cl)cc21,normalized growth,"S. cerevisiae deletion strains, locus YAR019C, strain CDC15, hits give low values",0.941
same,normalized growth,"S. cerevisiae deletion strains, locus YBL105C, strain PKC1, hits give low values",0.926
same,normalized growth,"S. cerevisiae deletion strains, locus YBR135W, strain CKS1, hits give low values",0.939
same,normalized growth,"S. cerevisiae deletion strains, locus YBR136W, strain MEC1, hits give low values",0.926
same,normalized growth,"S. cerevisiae deletion strains, locus YBR160W, strain CDC28, hits give low values",0.937
same,normalized growth,"S. cerevisiae deletion strains, locus YDL017W, strain CDC7, hits give low values",0.933
same,normalized growth,"S. cerevisiae deletion strains, locus YDL028C, strain MPS1, hits give low values",0.912
same,normalized growth,[1],0.945
same,normalized growth,"S. cerevisiae deletion strains, locus YDL108W, strain KIN28, hits give low values",0.923
same,normalized growth,"S. cerevisiae deletion strains, locus YDL132W, strain cdc53, hits give low values",0.936
same,normalized growth,"S. cerevisiae deletion strains, locus YDL214C, strain PRR2, hits give low values",0.896
same,normalized growth,"S. cerevisiae deletion strains, locus YDR052C, strain DBF4, hits give low values",0.943
same,normalized growth,"S. cerevisiae deletion strains, locus YDR054C, strain cdc34, hits give low values",0.919
same,normalized growth,"S. cerevisiae deletion strains, locus YDR226W, strain ADK1, hits give low values",0.914
same,normalized growth,"S. cerevisiae deletion strains, locus YDR477W, strain SNF1, hits give low values",0.879
same,normalized growth,"S. cerevisiae deletion strains, locus YER123W, strain YCK3, hits give low values",0.83
same,normalized growth,"S. cerevisiae deletion strains, locus YER133W, strain GLC7, hits give low values",0.891
same,normalized growth,"S. cerevisiae deletion strains, locus YFL009W, strain cdc4, hits give low values",0.924
same,normalized growth,"S. cerevisiae deletion strains, locus YFL029C, strain CAK1, hits give low values",0.928
same,normalized growth,"S. cerevisiae deletion strains, locus YFR003C, strain YPI1, hits give low values",0.94
same,normalized growth,"S. cerevisiae deletion strains, locus YFR019W, strain FAB1, hits give low values",0.909
same,normalized growth,"S. cerevisiae deletion strains, locus YFR028C, strain CDC14, hits give low values",0.935
same,normalized growth,"S. cerevisiae deletion strains, locus YGR040W, strain KSS1, hits give low values",0.866
same,normalized growth,"S. cerevisiae deletion strains, locus YGR052W, strain FMP48, hits give low values",0.905
same,normalized growth,"S. cerevisiae deletion strains, locus YGR092W, strain DBF2, hits give low values",0.796
same,normalized growth,[2],0.74 (active)
same,normalized growth,"S. cerevisiae deletion strains, locus YHR079C, strain IRE1, hits give low values",0.862
same,normalized growth,"S. cerevisiae deletion strains, locus YHR082C, strain KSP1, hits give low values",0.816
same,normalized growth,"S. cerevisiae deletion strains, locus YHR205W, strain SCH9, hits give low values",0.812
same,normalized growth,"S. cerevisiae deletion strains, locus YIL147C, strain SLN1, hits give low values",0.926
same,normalized growth,"S. cerevisiae deletion strains, locus YJL095W, strain BCK1, hits give low values",0.881
same,normalized growth,"S. cerevisiae deletion strains, locus YJL128C, strain PBS2, hits give low values",0.903
same,normalized growth,"S. cerevisiae deletion strains, locus YJL157C, strain FAR1, hits give low values",0.886
same,normalized growth,"S. cerevisiae deletion strains, locus YJR016C, strain ILV3, hits give low values",0.936
same,normalized growth,"S. cerevisiae deletion strains, locus YJR066W, strain TOR1 (second series), hits give low values",0.91
same,normalized growth,"S. cerevisiae deletion strains, locus YJR066W, strain TOR1, hits give low values",0.815
same,normalized growth,"S. cerevisiae deletion strains, locus YKL048C, strain ELM1, hits give low values",0.941
same,normalized growth,"S. cerevisiae deletion strains, locus YKL067W, strain YNK1, hits give low values",0.902
same,normalized growth,"S. cerevisiae deletion strains, locus YKL101W, strain HSL1, hits give low values",0.893
same,normalized growth,"S. cerevisiae deletion strains, locus YKL193C, strain SDS22, hits give low values",0.932
same,normalized growth,"S. cerevisiae deletion strains, locus YKL203C, strain TOR2, hits give low values",0.884
same,normalized growth,"S. cerevisiae deletion strains, locus YLR113W, strain HOG1, hits give low values",0.808 (active)
same,normalized growth,"S. cerevisiae deletion strains, locus YLR133W, strain CKI1, hits give low values",0.869
same,normalized growth,"S. cerevisiae deletion strains, locus YLR403W, strain SFP1, hits give low values",0.836
same,normalized growth,"S. cerevisiae deletion strains, locus YML070W, strain DAK1, hits give low values",0.89
same,normalized growth,"S. cerevisiae deletion strains, locus YMR001C, strain CDC5, hits give low values",0.927
same,normalized growth,"S. cerevisiae deletion strains, locus YMR205C, strain PFK2 (second series), hits give low values",0.904
same,normalized growth,"S. cerevisiae deletion strains, locus YMR277W, strain FCP1, hits give low values",0.933
same,normalized growth,"S. cerevisiae deletion strains, locus YNL006W, strain LST8, hits give low values",0.928
same,normalized growth,"S. cerevisiae deletion strains, locus YNL020C, strain ARK1, hits give low values",0.883
same,normalized growth,"S. cerevisiae deletion strains, locus YNL161W, strain CBK1, hits give low values",0.929
same,normalized growth,"S. cerevisiae deletion strains, locus YNL183C, strain NPR1, hits give low values",0.841
same,normalized growth,"S. cerevisiae deletion strains, locus YNL207W, strain RIO2, hits give low values",0.926
same,normalized growth,"S. cerevisiae deletion strains, locus YNL222W, strain SSU72, hits give low values",0.947
same,normalized growth,"S. cerevisiae deletion strains, locus YNL307C, strain MCK1 (second series), hits give low values",0.861
same,normalized growth,"S. cerevisiae deletion strains, locus YOL078W, strain AVO1, hits give low values",0.937
same,normalized growth,"S. cerevisiae deletion strains, locus YOL136C, strain PFK27, hits give low values",0.886
same,normalized growth,"S. cerevisiae deletion strains, locus YOR061W, strain CKA2, hits give low values",0.843
same,normalized growth,"S. cerevisiae deletion strains, locus YOR119C, strain RIO1, hits give low values",0.848
same,normalized growth,"S. cerevisiae deletion strains, locus YOR231W, strain MKK1, hits give low values",0.924
same,normalized growth,"S. cerevisiae deletion strains, locus YOR329C, strain SCD5, hits give low values",0.93
same,normalized growth,"S. cerevisiae deletion strains, locus YPL031C, strain PHO85, hits give low values",0.87
same,normalized growth,"S. cerevisiae deletion strains, locus YPL153C, strain RAD53, hits give low values",0.904
same,normalized growth,"S. cerevisiae deletion strains, locus YPL204W, strain HRR25, hits give low values",0.893
same,normalized growth,"S. cerevisiae deletion strains, locus YPL209C, strain IPL1, hits give low values",0.932
same,normalized growth,"S. cerevisiae deletion strains, locus YPL256C, strain CLN2, hits give low values",0.843 (active)
same,normalized growth,"S. cerevisiae deletion strains, locus YPR025C, strain CCL1, hits give low values",0.935
same,normalized growth,"S. cerevisiae deletion strains, locus YPR106W, strain ISR1, hits give low values",0.922
same,normalized growth,"S. cerevisiae deletion strains, locus YPR111W, strain DBF20, hits give low values",0.923
same,normalized growth,"S. cerevisiae deletion strains, strain NNK1, hits give low values",0.923
same,normalized growth,"S. cerevisiae deletion strains, strain TSCII, hits give low values",0.93
